Source: PubChem BioAssay (EPA / NIEHS)
Several values for one entry are separate records, joined by “and”; a condition that tells them apart may be missing. Equal entries are not always repeated. A structure can be active in one record and inactive in another. Activity calls are given as the source filed them. Rule for the calls: active = hit-call score of the fitted dose curve at least 0.9, where 1 is the maximum; inactive = score below 0.9.

What was measured:
[1] = read-out: Interleukin-6 (IL6), IL6 (gene 3569); experiment: BSK_CASM3C_IL6: BioMAP Diversity Plus: CASM3C Assay for Interleukin-6 (IL6) Biomarker Activity for (AID 2283040); settings: primary human coronary artery smooth muscle cells; actives raise or lower the signal
[2] = read-out: Tissue plasminogen activator (tPA), PLAT (gene 5327); experiment: BSK_BE3C_tPA: BioMAP Diversity Plus: BE3C Assay for Tissue plasminogen activator (tPA) Biomarker Activity (AID 2283041); settings: primary human bronchial epithelial cells; actives raise or lower the signal
Procedure, shortened: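 Gain- or loss-of-signal in tPA, measured by ELISA, derived by bidirectional fitting against DMSO. Cells: human primary bronchial epithelial; read at 24 h after chemical dosing.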

[3] = read-out: Interleukin-8 (IL8), CXCL8 (gene 3576); experiment: BSK_CASM3C_IL8: BioMAP Diversity Plus: CASM3C Assay for Interleukin-8 (IL8) Biomarker Activity (AID 2283042); settings: primary human coronary artery smooth muscle cells; actives raise or lower the signal;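 note: IL-8 protein level quantified by ELISA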
[4] = read-out: Human Leukocyte Antigen - DR isotype (HLADR), HLA-DRA (gene 3122); experiment: BSK_CASM3C_HLADR: BioMAP Diversity Plus: CASM3C Assay for Human Leukocyte Antigen - DR isotype (HLADR) Biomarker Activity (AID 2283043); settings: primary human coronary artery smooth muscle cells; actives raise or lower the signal;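 note: cell-surface HLA-DR protein level quantified by ELISA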
[5] = read-out: Macrophage colony-stimulating factor (MCSF), CSF1 (gene 1435); experiment: BSK_CASM3C_MCSF: BioMAP Diversity Plus: CASM3C Assay for Macrophage colony-stimulating factor (MCSF) Biomarker Activity (AID 2283044); settings: primary human coronary artery smooth muscle cells; actives raise or lower the signal;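 note: M-CSF protein amount quantified by ELISA after 24 h exposure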
[6] = read-out: Low-density lipoprotein receptor (LDLR), LDLR (gene 3949); experiment: BSK_CASM3C_LDLR: BioMAP Diversity Plus: CASM3C Assay for Low-density lipoprotein receptor (LDLR) Biomarker Activity (AID 2283045); settings: primary human coronary artery smooth muscle cells; actives raise or lower the signal;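 note: LDLR protein level on the cell surface quantified by ELISA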
[7] = read-out: Monocyte Chemoattractant Protein-1 (MCP1), CCL2 (gene 6347); experiment: BSK_CASM3C_MCP1: BioMAP Diversity Plus: CASM3C Assay for Monocyte Chemoattractant Protein-1 (MCP1) Biomarker Activity (AID 2283046); settings: primary human coronary artery smooth muscle cells; actives raise or lower the signal;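 note: MCP-1 level quantified by ELISA 24 h after dosing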
[8] = BSK_CASM3C_Proliferation: Cell Proliferation Assessment in the BioMAP Diversity Plus: CASM3C Assay (AID 2283047); settings: primary human coronary artery smooth muscle cells;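 note: sulforhodamine B total protein stain as relative cell number at 560 nm; sub-confluent cells exposed 48 h before staining; fitted both ways against DMSO so gain or loss of cell number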
[9] = read-out: Monokine induced gamma interferon (MIG), CXCL9 (gene 4283); experiment: BSK_CASM3C_MIG: BioMAP Diversity Plus: CASM3C Assay for Monokine induced gamma interferon (MIG) Biomarker Activity (AID 2283048); settings: primary human coronary artery smooth muscle cells; actives raise or lower the signal;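 note: MIG protein level measured by ELISA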
[10] = read-out: serum amyloid A (SAA), SAA1 (gene 6288); experiment: BSK_CASM3C_SAA: BioMAP Diversity Plus: CASM3C Assay for serum amyloid A (SAA) Biomarker Activity (AID 2283049); settings: primary human coronary artery smooth muscle cells; actives raise or lower the signal;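 note: SAA protein level quantified by ELISA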
[11] = BSK_CASM3C_SRB: Viability Assessment in the BioMAP Diversity Plus: CASM3C Assay (AID 2283050); settings: primary human coronary artery smooth muscle cells;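 note: total protein by SRB staining as cytotoxicity measure in parallel cultures; cells exposed to compound for 24 h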
[12] = read-out: Thrombomodulin, THBD (gene 7056); experiment: BSK_CASM3C_Thrombomodulin: BioMAP Diversity Plus: CASM3C Assay for Thrombomodulin Biomarker Activity (AID 2283051); settings: primary human coronary artery smooth muscle cells; actives raise or lower the signal;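 note: thrombomodulin protein level measured by ELISA 24 h after dosing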
[13] = read-out: Tissue Factor, F3 (gene 2152); experiment: BSK_CASM3C_TissueFactor: BioMAP Diversity Plus: CASM3C Assay for Tissue Factor Biomarker Activity (AID 2283052); settings: primary human coronary artery smooth muscle cells; actives raise or lower the signal;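 note: cell surface tissue factor protein level read by ELISA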
[14] = read-out: Interferon-gamma inducible Protein 10 (IP10), CXCL10 (gene 3627); experiment: BSK_hDFCGF_IP10: BioMAP Diversity Plus: hDFCGF Assay for Interferon-gamma inducible Protein 10 (IP10) Biomarker Activity (AID 2283053); settings: primary human foreskin fibroblasts; actives raise or lower the signal
Procedure, shortened: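 Cells: human dermal foreskin fibroblasts. Exposure: 24 h post-dosing. Detection: IP-10 ELISA, with values expressed against DMSO controls and fitted in both directions.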

[15] = read-out: Urokinase-type plasminogen activator receptor (uPAR), PLAUR (gene 5329); experiment: BSK_CASM3C_uPAR: BioMAP Diversity Plus: CASM3C Assay for Urokinase-type plasminogen activator receptor (uPAR) Biomarker Activity (AID 2283054); settings: primary human coronary artery smooth muscle cells; actives raise or lower the signal;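 note: cell-surface uPAR protein level quantified by ELISA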
[16] = read-out: Vascular cell adhesion molecule 1 (VCAM1), VCAM1 (gene 7412); experiment: BSK_CASM3C_VCAM1: BioMAP Diversity Plus: CASM3C Assay for Vascular cell adhesion molecule 1 (VCAM1) Biomarker Activity (AID 2283055); settings: primary human coronary artery smooth muscle cells; actives raise or lower the signal;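 note: VCAM-1 protein level quantified by ELISA on the cells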
[17] = read-out: Collagen III, COL3A1 (gene 1281); experiment: BSK_hDFCGF_CollagenIII: BioMAP Diversity Plus: hDFCGF Assay for Collagen III Biomarker Activity (AID 2283056); settings: primary human foreskin fibroblasts; actives raise or lower the signal
Procedure, shortened: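 Response relative to DMSO, fitted in both directions, reflects ELISA-measured collagen III in human primary skin fibroblasts 24 h after compound addition.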

[18] = read-out: Epidermal growth factor receptor (EGFR), EGFR (gene 1956); experiment: BSK_hDFCGF_EGFR: BioMAP Diversity Plus: hDFCGF Assay for Epidermal growth factor receptor (EGFR) Biomarker Activity (AID 2283057); settings: primary human foreskin fibroblasts; actives raise or lower the signal
Procedure, shortened: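 Dosing human primary skin fibroblasts, then measuring surface EGFR by ELISA at 24 h, gives the endpoint; gains and losses relative to DMSO were fitted in both directions.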

[19] = read-out: Interleukin-8 (IL8), CXCL8 (gene 3576); experiment: BSK_hDFCGF_IL8: BioMAP Diversity Plus: hDFCGF Assay for Interleukin-8 (IL8) Biomarker Activity (AID 2283058); settings: primary human foreskin fibroblasts; actives raise or lower the signal
Procedure, shortened: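 Fibroblast monolayers (human foreskin, hDFCGF) received test chemical for 24 h before ELISA detection of IL-8; either increases or decreases relative to DMSO count as activity.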

[20] = BSK_hDFCGF_Proliferation: Cell Proliferation Assessment in the BioMAP Diversity Plus: hDFCGF Assay (AID 2283059); settings: primary human foreskin fibroblasts;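 note: curves fitted for both rise and fall of signal versus DMSO baseline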
Procedure, shortened: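 Total protein read at 560 nm after 0.1% SRB staining of TCA-fixed human skin fibroblasts, […]. Activity is fitted in both directions relative to DMSO as baseline.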

Measured: AC50

CCCCCCCCCC(=O)OCC
inactive: [12] | [14] | [18] | [19]
active: [1] 31.8 µM | [2] 20 µM | [3] 37 µM | [4] 32.5 µM | [5] 31.4 µM | [6] 36.4 µM | [7] 31.9 µM | [8] 20 µM | [9] 31.5 µM | [10] 31.8 µM | [11] 33 µM | [13] 30.4 µM | [15] 31.1 µM | [16] 31.1 µM | [17] 31.5 µM | [20] 13.7 µM

OCC(F)(OC(F)(F)C(F)(OC(F)(F)C(F)(F)C(F)(F)F)C(F)(F)F)C(F)(F)F (stereo not given)
active: [14] 2.4 µM and 2.74 µM | [17] 2.23 µM and 1.98 µM | [18] 5.4 µM | [19] 5.05 µM | [20] 4.48 µM and 4.13 µM
inactive: [1] | [2] | [3] | [4] | [5] | [6] | [7] | [8] | [9] | [10] | [11] | [12] | [13] | [15] | [16] | [18] | [19]

CCCCCCCCCCCCS
active: [4] 33.8 µM | [7] 3.97 µM | [8] 24.4 µM | [11] 28.5 µM | [14] 11.3 µM | [15] 30.3 µM | [16] 6.76 µM | [17] 7.78 µM | [19] 20 µM | [20] 3.2 µM
inactive: [1] | [2] | [3] | [5] | [6] | [9] | [10] | [12] | [13] | [18]

C=C(C)C(N)=O
inactive: all assays above

C#C[C@]1(O)CC[C@H]2[C@@H]3CCc4cc(O)ccc4[C@H]3CC[C@@]21C
active: [6] 29.2 µM | [7] 2.14 µM | [8] 7.37 µM | [10] 0.935 µM | [20] 7.35 µM
inactive: all other assays above

O=C(O)C(F)(F)C(F)(F)C(F)(F)C(F)(F)C(F)(F)C(F)(F)C(F)(F)C(F)F
inactive: [1] | [2] | [3] | [4] | [5] | [6] | [7] | [8] | [9] | [10] | [11] | [12] | [13] | [14] | [15] | [16] | [17] | [18] | [19] | [20]
active: [17] 10.7 µM

CC1(C)[C@H](C=C(Cl)Cl)[C@H]1C(=O)OCc1cccc(Oc2ccccc2)c1
inactive: all assays above

COc1ccccc1NC(=O)CC(C)=O
inactive: all assays above

CC/C(=C(\c1ccccc1)c1ccc(OCCN(C)C)cc1)c1ccccc1
inactive: [12] | [13] | [18]
active: [1] 27.3 µM and 32.2 µM | [2] 7.72 µM and 14 µM | [3] 30.9 µM and 15.7 µM | [4] 28.8 µM and 9.17 µM | [5] 21 µM and 15.7 µM | [6] 31.8 µM and 34.2 µM | [7] 27.4 µM and 25.9 µM | [8] 12.7 µM and 6.94 µM | [9] 31.5 µM and 32 µM | [10] 28.1 µM and 11.7 µM | [11] 27.2 µM and 16.9 µM | [12] 4.85 µM | [13] 13.7 µM | [14] 8.93 µM and 7.96 µM | [15] 25.9 µM and 14.2 µM | [16] 29 µM and 16.1 µM | [17] 9.76 µM and 7.96 µM | [19] 9.19 µM and 7.91 µM | [20] 5.05 µM and 314 nM

C=CC(=O)OCC(CO)(COC(=O)C=C)COC(=O)C=C
inactive: [2] | [18]
active: [1] 0.835 µM | [3] 1.25 µM | [4] 0.567 µM | [5] 1.07 µM | [6] 1.31 µM | [7] 0.792 µM | [8] 0.302 µM | [9] 1.24 µM | [10] 5.46 µM | [11] 1.61 µM | [12] 4.58 µM | [13] 1.25 µM | [14] 0.016 µM | [15] 0.501 µM | [16] 0.206 µM | [17] 0.016 µM | [19] 3.97 µM | [20] 0.016 µM

CCCCN(CCO)CCO
inactive: all assays above
